Consider 6 compounds from PubChem BioAssay (NCI).

“And” between values parts separate entries of the source, which are not always exact repeats. Identical values can stand only once. The panel holds about 79,000 compounds, 15% with a hit somewhere; the sample as a whole holds those more often. Some compounds were tested as several samples or in several runs, with calls that do not always agree. The source made the active and inactive calls. No stated cut-off is given here; in the data, active means growth inhibition above about 70%; inactive means the rest.

This assay can be described thus: NCI Yeast Anticancer Drug Screen. Data for the bub3 strain (AID 167). As to conditions: S. cerevisiae bub3 mutant strain, stronger effect = higher value. The procedure:
Growth inhibition of yeast strains with defined genetic alterations is measured as a screen for potential anti-cancer activity. Selected strains with alterations in DNA damage repair or cell cycle control were exposed to compounds and growth inhibition was measured relative to vehicle treated controls. The strain used in this assay is bub3

Setting [1] is: at 5.0 µM (retest, dose inferred, filed as 0.5).
Setting [2] is: at 50.0 µM (retest, dose inferred, filed as 5.0).

For the compound `OC1C#CCSCC#C/C=C\1` (stereo not drawn), the growth inhibition reads like this: (at 1.2 µM) -8% (inactive); (at 3.7 µM) -16% (inactive); under setting [1], 16% (inactive); (at 11.0 µM) 17% (inactive); (at 33.0 µM) -10% (inactive); under setting [2], 97% (active). Also, the growth inhibition by setting is: (at 50.0 µM) 84.2% (active); (at 100.0 µM) 96% (active).

`COc1ccc(/C=C2\S/C(=N/Nc3nc(-c4ccccc4)cs3)NC2=O)cc1OC`: the growth inhibition (at 1.2 µM) is 82% (active); the growth inhibition (at 3.7 µM) was 93% (active); the growth inhibition under setting [1] is 94% (active); the growth inhibition (at 11.0 µM) is 97% (active); the growth inhibition (at 33.0 µM) was 97% (active); the growth inhibition under setting [2] is 98% (active). Also, the growth inhibition reads like this: (at 50.0 µM) 98.3% (active); (at 100.0 µM) 97% (active).

As to `O=C(c1c(F)c(F)c(F)c(F)c1F)c1c(F)c(F)c(F)c(F)c1F`, the growth inhibition is 54% (inactive) (at 1.2 µM); 80% (active) (at 3.7 µM); 3% (inactive) under setting [1]; 96% (active) (at 11.0 µM); 99% (active) (at 33.0 µM); 80% (active) under setting [2]. In addition, the growth inhibition was 88.7% (active) (at 50.0 µM) and 97% (active) (at 100.0 µM).

Turning to `CC(C)(C(=O)NN)c1ccccc1`, the growth inhibition runs as follows: (at 1.2 µM) -3% (inactive); (at 3.7 µM) 0% (inactive); under setting [1], -14% (inactive); (at 11.0 µM) 34% (inactive); (at 33.0 µM) 70% (active); under setting [2], 97% (active). In addition, the growth inhibition by setting is: (at 50.0 µM) 52% (inactive); (at 100.0 µM) 94% (active).

Turning to `Cc1c(N=Nc2ccc(Cl)cc2)c(C)n(C2OC(CO)C(O)C(O)C2O)c(=S)c1C#N` (stereo not drawn), the growth inhibition by setting is: (at 1.2 µM) 0% (inactive); (at 3.7 µM) 2% (inactive); under setting [1], 1% (inactive); (at 11.0 µM) 9% (inactive); (at 33.0 µM) 23% (inactive); under setting [2], -3% (inactive). Besides, the growth inhibition was 75.5% (active) (at 50.0 µM) and 45% (inactive) (at 100.0 µM).

As to `CCCCCCCCCCCC[N+](C)(C)C`, the growth inhibition reads like this: under setting [1], 14% (inactive) and 9% (inactive) and 18% (inactive); under setting [2], 95% (active) and 98% (active) and 100% (active); (at 50.0 µM) 57.2% (inactive) and 82.1% (active) and 97.2% (active).
